The full data set covers some 8,800 targets. This sample favours those with a hit. About 0.5% of all pairs of compound and target were hits.
Tests used:
Assay in all cases: log2 fold change, soluble protein after heating vs DMSO (PISA); higher = thermal stabilisation; K562 lysate, 10 uM; active = over 0.2 and 3.5 SD of the protein, either way, in both replicates (recomputed)
erlotinib = compound: C#Cc1cccc(Nc2ncnc3cc(OCCOC)c(OCCOC)cc23)c1 [erlotinib]
Method in brief: (§1)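 Log-two fold change in thermal stability relative to solvent controls is reported from duplicates. For each sample, crude K562 extract from dounce-homogenised pellets in PBS pH 7.4 with 1 mM MgCl2, at 1 mg/mL protein, was treated with 10 μM compound for 30 min. Aliquots heated for 3 min across 48°C-58°C were pooled, brought to 0.5% NP-40 at 4°C and cleared at 21,000xg for 90 min. The supernatant was quantified by TMTpro 16plex LC-MS/MS with channel sums equalised.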

[1] = compound: C/C(=N\NC(=O)C1=CC(=CC=C1)S(=O)(=O)N2CCOCC2)/C3=C(C=CC(=C3)Cl)O
Method in brief: as §1

[2] = compound: C1=CC(=CC=C1C2=NC3=C(N2)C=C(C=C3)C(=O)N)OC4=CC=C(C=C4)Cl
Method in brief: as §1

[3] = compound: C1=CC2=C(C=CC(=C2)/C=C\3/C(=O)NC(=NCC4=CC=CS4)S3)N=C1
Method in brief: as §1

[4] = compound: C1=CC2=NC=CN=C2C=C1/C=C/3\C(=O)NC(=O)S3
Method in brief: as §1

[5] = compound: C1=CC=C(C=C1)C2=NC(=C(N2)C3=CC=NC=C3)C4=CC(=C(C=C4)Cl)O
Method in brief: as §1

[6] = compound: C1=CC=C2C(=C1)C3=NNC4=CC=CC(=C43)C2=O
Method in brief: as §1

[7] = compound: C1CCN(C1)C(=O)NC2=CC=CC(=C2)NC3=NC=C(C(=N3)NCCC4=CN=CN4)Br
Method in brief: as §1

[8] = compound: C1CN(CCC1(CC2=CC=C(C=C2)Cl)N)C3=NC=NC4=C3C=CN4
Method in brief: as §1

IRAK-1-4 Inhibitor I = compound: C1COCCN1CCN2C3=CC=CC=C3N=C2NC(=O)C4=CC(=CC=C4)[N+](=O)[O-] [IRAK-1-4 Inhibitor I]
Method in brief: as §1

ibrutinib = compound: C=CC(=O)N1CCC[C@@H](n2nc(-c3ccc(Oc4ccccc4)cc3)c3c(N)ncnc32)C1 [ibrutinib]
Method in brief: as §1

[9] = compound: CC(=O)c1cnc2ccc(-c3cc(Cl)c(O)c(Cl)c3)nc2c1N[C@H]1CC[C@H](CN(C)C)CC1
Method in brief: as §1

ralimetinib = compound: CC(C)(C)Cn1c(N)nc2ccc(-c3[nH]c(C(C)(C)C)nc3-c3ccc(F)cc3)nc21 [ralimetinib]
Method in brief: as §1

[10] = compound: CC(C)(O)CC(=O)NCCn1ccc2ncnc(Nc3ccc(Oc4cccc(C(F)(F)F)c4)c(Cl)c3)c21
Method in brief: as §1

[11] = compound: CC(C)C1=C2N=C(C=C(N2N=C1)NCC3=CC=CC=C3)NCCCCCCN
Method in brief: as §1

[12] = compound: CC1=C(C(CC(=O)N1)C2=CC=C(C=C2)C(F)(F)F)C(=O)NC3=C(C=C4C(=C3)C=NN4)F
Method in brief: as §1

[13] = compound: CC1=C(C2=C(C=C1)C(=O)C3=CC=CC=C3N2CCCN)C
Method in brief: as §1

[14] = compound: CC1=C(C=C(C=C1)NC(=O)C2=CC(=CC=C2)C(C)(C)C#N)NC3=CC4=C(C=C3)N=CN(C4=O)C
Method in brief: as §1

[15] = compound: CC1=C(C=C(C=C1)NC(=O)C2=CC(=CC=C2)N(C)C)NC(=O)C3=CC=C(C=C3)O
Method in brief: as §1

[16] = compound: CC1=CC=C(C=C1)SC2=C3C=C(SC3=CN=C2)C(=O)N
Method in brief: as §1

Measured: log2 fold change

COL6A5 (UniProt A8TX70)
inactive: erlotinib 0.064 | [1] 0.161 | [2] 0.02 | [3] -0.062 | [4] -0.167 | [5] 0.027 | [6] 0.014 | [7] 0.014 | [8] -0.052 | IRAK-1-4 Inhibitor I 0.046 | ibrutinib 0.046 | [9] -0.023 | ralimetinib -0.083 | [10] -0.141 | [11] 0.018 | [12] 0.063 | [13] -0.038 | [14] 0.108 | [15] -0.011 | [16] -0.053

DDX39A (UniProt O00148)
Chain of UniProt O00148 (O00148 whole entry, looked up): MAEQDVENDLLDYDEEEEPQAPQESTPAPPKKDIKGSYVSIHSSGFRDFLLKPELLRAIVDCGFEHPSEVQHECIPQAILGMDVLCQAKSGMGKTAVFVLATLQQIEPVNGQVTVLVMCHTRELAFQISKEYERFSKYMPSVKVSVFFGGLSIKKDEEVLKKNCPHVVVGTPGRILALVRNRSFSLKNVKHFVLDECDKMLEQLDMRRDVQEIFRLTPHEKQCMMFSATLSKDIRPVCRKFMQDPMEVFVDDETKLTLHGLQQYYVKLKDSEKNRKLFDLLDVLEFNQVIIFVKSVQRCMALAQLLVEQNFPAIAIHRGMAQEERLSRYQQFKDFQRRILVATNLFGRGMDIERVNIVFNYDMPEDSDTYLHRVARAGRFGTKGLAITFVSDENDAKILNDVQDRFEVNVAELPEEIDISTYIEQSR
inactive: erlotinib 0.023 | [1] -0.095 | [2] -0.045 | [3] -0.001 | [4] -0.003 | [5] 0.008 | [6] -0.026 | [7] -0.02 | [8] 0.009 | IRAK-1-4 Inhibitor I 0.014 | ibrutinib -0.005 | [9] 0.062 | ralimetinib -0.009 | [10] 0.029 | [11] 0.022 | [12] 0 | [13] 0.009 | [14] -0.032 | [15] -0.016 | [16] -0.004

CUL1 (UniProt Q13616)
Chain of UniProt Q13616 (Q13616 whole entry, looked up): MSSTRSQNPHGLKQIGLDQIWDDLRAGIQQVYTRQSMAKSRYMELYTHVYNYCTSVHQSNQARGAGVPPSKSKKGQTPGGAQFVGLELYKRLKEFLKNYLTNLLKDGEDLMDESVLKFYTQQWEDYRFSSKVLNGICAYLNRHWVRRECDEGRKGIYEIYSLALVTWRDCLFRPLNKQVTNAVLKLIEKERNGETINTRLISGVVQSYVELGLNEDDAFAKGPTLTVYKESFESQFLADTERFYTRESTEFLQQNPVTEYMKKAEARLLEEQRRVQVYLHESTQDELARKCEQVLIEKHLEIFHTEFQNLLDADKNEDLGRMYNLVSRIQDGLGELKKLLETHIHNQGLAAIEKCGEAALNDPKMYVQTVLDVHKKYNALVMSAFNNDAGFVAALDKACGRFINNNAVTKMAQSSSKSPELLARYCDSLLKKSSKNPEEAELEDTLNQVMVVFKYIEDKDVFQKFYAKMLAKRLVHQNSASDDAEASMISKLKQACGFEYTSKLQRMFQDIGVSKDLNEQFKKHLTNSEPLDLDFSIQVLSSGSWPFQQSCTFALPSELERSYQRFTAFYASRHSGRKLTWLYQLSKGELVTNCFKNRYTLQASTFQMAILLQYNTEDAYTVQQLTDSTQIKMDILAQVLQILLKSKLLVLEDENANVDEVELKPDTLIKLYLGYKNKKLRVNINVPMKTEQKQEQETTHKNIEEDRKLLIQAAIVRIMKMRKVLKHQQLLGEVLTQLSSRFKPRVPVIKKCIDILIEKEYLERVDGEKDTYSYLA
inactive: erlotinib -0.011 | [1] 0.006 | [2] 0.026 | [3] 0.01 | [4] 0.009 | [5] -0.011 | [6] 0.017 | [7] 0 | [8] -0.006 | IRAK-1-4 Inhibitor I -0.013 | ibrutinib 0.02 | [9] 0.005 | ralimetinib -0.004 | [10] -0.016 | [11] -0.018 | [12] -0.014 | [13] 0.016 | [14] 0.02 | [15] -0.001 | [16] -0.01

COG2 (UniProt Q14746)
Chain of UniProt Q14746 (Q14746 whole entry, looked up): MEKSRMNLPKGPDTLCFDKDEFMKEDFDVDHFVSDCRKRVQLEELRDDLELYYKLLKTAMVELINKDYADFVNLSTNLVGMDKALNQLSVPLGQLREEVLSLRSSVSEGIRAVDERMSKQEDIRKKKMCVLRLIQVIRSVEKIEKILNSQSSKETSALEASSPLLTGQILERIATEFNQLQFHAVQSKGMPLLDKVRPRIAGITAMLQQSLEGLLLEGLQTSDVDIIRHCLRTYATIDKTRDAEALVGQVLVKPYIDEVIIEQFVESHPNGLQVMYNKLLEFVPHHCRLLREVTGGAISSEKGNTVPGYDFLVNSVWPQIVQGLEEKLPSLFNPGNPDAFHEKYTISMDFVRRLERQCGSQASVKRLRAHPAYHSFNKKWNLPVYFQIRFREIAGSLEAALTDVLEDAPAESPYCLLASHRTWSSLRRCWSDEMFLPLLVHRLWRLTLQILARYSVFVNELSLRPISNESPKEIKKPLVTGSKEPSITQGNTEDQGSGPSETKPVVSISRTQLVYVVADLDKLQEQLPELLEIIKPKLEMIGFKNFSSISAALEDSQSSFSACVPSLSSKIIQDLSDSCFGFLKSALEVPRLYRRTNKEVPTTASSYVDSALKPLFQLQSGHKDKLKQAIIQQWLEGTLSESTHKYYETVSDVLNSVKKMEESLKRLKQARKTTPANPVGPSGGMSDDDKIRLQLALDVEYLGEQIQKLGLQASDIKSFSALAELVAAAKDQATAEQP
inactive: erlotinib 0.009 | [1] 0.036 | [2] -0.021 | [3] -0.022 | [4] -0.032 | [5] -0.017 | [6] -0.001 | [7] 0.011 | [8] 0.031 | IRAK-1-4 Inhibitor I 0.03 | ibrutinib -0.029 | [9] -0.023 | ralimetinib 0.017 | [10] -0.017 | [11] 0 | [12] 0.023 | [13] -0.035 | [14] -0.019 | [15] 0.062 | [16] -0.009

DERA (UniProt Q9Y315)
Chain of UniProt Q9Y315 (Q9Y315 whole entry, looked up): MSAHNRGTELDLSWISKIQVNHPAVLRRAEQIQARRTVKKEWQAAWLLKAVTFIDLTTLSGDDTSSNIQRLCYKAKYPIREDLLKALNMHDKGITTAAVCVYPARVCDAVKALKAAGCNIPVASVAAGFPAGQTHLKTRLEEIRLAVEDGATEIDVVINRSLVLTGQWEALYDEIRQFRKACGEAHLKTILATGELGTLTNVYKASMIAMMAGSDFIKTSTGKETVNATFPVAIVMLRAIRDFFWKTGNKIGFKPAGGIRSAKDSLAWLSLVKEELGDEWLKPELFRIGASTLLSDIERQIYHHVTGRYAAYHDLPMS
inactive: erlotinib -0.008 | [1] 0.008 | [2] 0.028 | [3] 0.014 | [4] 0.015 | [5] 0.001 | [6] 0.019 | [7] 0.013 | [8] 0.023 | IRAK-1-4 Inhibitor I 0.002 | ibrutinib -0.011 | [9] 0.008 | ralimetinib 0.008 | [10] -0.032 | [11] 0.013 | [12] -0.01 | [13] -0.037 | [14] 0.033 | [15] -0.008 | [16] -0.017

DHCR7 (UniProt Q9UBM7)
Chain of UniProt Q9UBM7 (Q9UBM7 whole entry, looked up): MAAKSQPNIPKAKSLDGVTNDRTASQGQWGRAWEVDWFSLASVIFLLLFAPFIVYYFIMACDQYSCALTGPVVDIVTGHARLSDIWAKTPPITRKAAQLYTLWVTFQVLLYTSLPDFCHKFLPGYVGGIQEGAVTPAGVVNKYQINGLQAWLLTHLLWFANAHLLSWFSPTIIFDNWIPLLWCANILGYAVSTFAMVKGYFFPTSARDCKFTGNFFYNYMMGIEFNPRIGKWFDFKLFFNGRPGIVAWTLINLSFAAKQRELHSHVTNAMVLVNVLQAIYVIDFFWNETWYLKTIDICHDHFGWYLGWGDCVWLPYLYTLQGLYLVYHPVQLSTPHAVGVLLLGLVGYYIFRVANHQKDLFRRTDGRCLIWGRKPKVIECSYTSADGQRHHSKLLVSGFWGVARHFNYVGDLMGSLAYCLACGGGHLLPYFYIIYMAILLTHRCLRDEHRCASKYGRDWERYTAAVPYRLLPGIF
inactive: erlotinib -0.051 | [1] 0.081 | [2] -0.153 | [3] -0.016 | [4] 0.033 | [5] -0.024 | [6] -0.019 | [7] -0.058 | [8] 0.075 | IRAK-1-4 Inhibitor I 0.007 | ibrutinib -0.026 | [9] 0.016 | ralimetinib 0.071 | [10] -0.042 | [11] -0.018 | [12] 0.01 | [13] -0.007 | [14] -0.017 | [15] -0.011 | [16] -0.002

DES (UniProt P17661)
Chain of UniProt P17661 (P17661 whole entry, looked up): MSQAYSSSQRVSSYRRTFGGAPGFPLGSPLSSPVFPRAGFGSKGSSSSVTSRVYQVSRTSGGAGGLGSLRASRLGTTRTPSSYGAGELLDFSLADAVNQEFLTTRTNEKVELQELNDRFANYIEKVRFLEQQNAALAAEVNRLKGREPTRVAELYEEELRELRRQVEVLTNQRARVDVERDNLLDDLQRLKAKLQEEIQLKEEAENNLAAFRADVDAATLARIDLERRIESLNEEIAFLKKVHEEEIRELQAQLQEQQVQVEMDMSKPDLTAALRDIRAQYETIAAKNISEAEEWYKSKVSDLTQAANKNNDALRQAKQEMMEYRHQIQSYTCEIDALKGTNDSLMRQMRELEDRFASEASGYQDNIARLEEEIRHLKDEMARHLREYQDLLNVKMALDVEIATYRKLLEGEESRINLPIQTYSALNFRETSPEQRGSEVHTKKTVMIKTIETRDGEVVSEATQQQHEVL
inactive: erlotinib 0.014 | [1] 0.012 | [2] 0.023 | [3] -0.074 | [4] -0.016 | [5] -0.026 | [6] -0.018 | [7] 0.048 | [8] 0.1 | IRAK-1-4 Inhibitor I 0.09 | ibrutinib 0.044 | [9] 0 | ralimetinib 0.025 | [10] -0.16 | [11] -0.01 | [12] -0.026 | [13] -0.045 | [14] 0.057 | [15] -0.017 | [16] -0.057

CMSS1 (UniProt Q9BQ75)
Chain of UniProt Q9BQ75 (Q9BQ75 whole entry, looked up): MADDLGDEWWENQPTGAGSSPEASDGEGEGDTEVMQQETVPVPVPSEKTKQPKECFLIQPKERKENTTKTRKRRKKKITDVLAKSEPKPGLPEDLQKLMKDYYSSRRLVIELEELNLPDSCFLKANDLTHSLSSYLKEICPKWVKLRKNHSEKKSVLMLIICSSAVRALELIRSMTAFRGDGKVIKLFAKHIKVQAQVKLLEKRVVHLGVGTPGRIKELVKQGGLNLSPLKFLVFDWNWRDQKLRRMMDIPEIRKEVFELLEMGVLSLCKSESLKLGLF
inactive: erlotinib -0.029 | [1] 0.018 | [2] -0.031 | [3] 0.011 | [4] -0.059 | [5] -0.004 | [6] 0.011 | [7] -0.011 | [8] 0.03 | IRAK-1-4 Inhibitor I -0.035 | ibrutinib -0.012 | [9] -0.016 | ralimetinib -0.002 | [10] -0.011 | [11] 0.047 | [12] -0.015 | [13] 0.027 | [14] -0.059 | [15] 0.019 | [16] -0.004

— the supplement of paper PMC10849652
